± gives the standard deviation of the averaged measurements.
Legend:
Test in all cases: promoter activity interaction Z-score (Lux/OD deviation from empty-vector control); higher = stronger promoter induction by the compound
[1] = test system: E. coli BW25113 robp lux reporter
Method in brief: (§1)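 At 37°C, E. coli BW25113 reporter cultures in 40 µl LB Lennox in 384-well plates were read for OD600 and luminescence every 30 min for 12 h. Windows were 0–8 h for wild type and 1–9 h for deletion strains, and wells under 10% of the median growth value were removed. The score is the Z-transformed residual of growth-normalised luminescence against a control fit.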

[2] = test system: E. coli BW25113 soxSp lux reporter
Method in brief: as §1

[3] = test system: E. coli BW25113 tolCp lux reporter
Method in brief: as §1

[4] = 32.1 µg/ml, genetic background: wild type
[5] = 32.1 µg/ml, genetic background: ΔmarA
[6] = 32.1 µg/ml, genetic background: Δrob
[7] = 32.1 µg/ml, genetic background: ΔsoxS
[8] = 64.2 µg/ml, genetic background: wild type
[9] = 64.2 µg/ml, genetic background: ΔmarA
[10] = 64.2 µg/ml, genetic background: Δrob
[11] = 64.2 µg/ml, genetic background: ΔsoxS
[12] = 128.4 µg/ml, genetic background: wild type
[13] = 128.4 µg/ml, genetic background: ΔmarA
[14] = 128.4 µg/ml, genetic background: Δrob
[15] = 128.4 µg/ml, genetic background: ΔsoxS
[16] = 256.8 µg/ml, genetic background: wild type
[17] = 256.8 µg/ml, genetic background: ΔmarA
[18] = 256.8 µg/ml, genetic background: Δrob
[19] = 256.8 µg/ml, genetic background: ΔsoxS

CN(C)C(=O)C(CCN1CCC(O)(c2ccc(Cl)cc2)CC1)(c1ccccc1)c1ccccc1 [Loperamide]
promoter activity interaction Z-score [1, 4]: -0.195 ± 0.23 | promoter activity interaction Z-score [1, 5]: -0.672 ± 0.52 | promoter activity interaction Z-score [1, 6]: 0.735 ± 0.061 | promoter activity interaction Z-score [1, 7]: 0.0686 ± 0.097 | promoter activity interaction Z-score [1, 8]: 0.0117 ± 0.077 | promoter activity interaction Z-score [1, 9]: -0.171 ± 0.68 | promoter activity interaction Z-score [1, 10]: 0.22 ± 0.015 | promoter activity interaction Z-score [1, 11]: 0.000621 ± 0.037 | promoter activity interaction Z-score [1, 12]: -0.524 ± 0.45 | promoter activity interaction Z-score [1, 13]: -0.323 ± 0.55 | promoter activity interaction Z-score [1, 14]: -0.996 ± 0.2 | promoter activity interaction Z-score [1, 15]: -0.571 ± 0.73 | promoter activity interaction Z-score [1, 16]: -1.15 ± 0.5 | promoter activity interaction Z-score [1, 17]: -0.901 ± 1.4 | promoter activity interaction Z-score [1, 18]: -2.1 ± 0.29 | promoter activity interaction Z-score [1, 19]: -1.78 ± 0.21 | promoter activity interaction Z-score [2, 4]: 0.154 ± 0.15 | promoter activity interaction Z-score [2, 5]: -0.043 ± 0.059 | promoter activity interaction Z-score [2, 6]: 0.355 ± 0.12 | promoter activity interaction Z-score [2, 7]: 0.325 ± 0.045 | promoter activity interaction Z-score [2, 8]: -0.0625 ± 0.16 | promoter activity interaction Z-score [2, 9]: -0.0378 ± 0.015 | promoter activity interaction Z-score [2, 10]: 0.149 ± 0.035 | promoter activity interaction Z-score [2, 11]: -0.0736 ± 0.2 | promoter activity interaction Z-score [2, 12]: 0.0173 ± 0.089 | promoter activity interaction Z-score [2, 13]: 0.196 ± 0.047 | promoter activity interaction Z-score [2, 14]: -0.0928 ± 0.32 | promoter activity interaction Z-score [2, 15]: -0.2 ± 0.021 | promoter activity interaction Z-score [2, 16]: -0.236 ± 0.14 | promoter activity interaction Z-score [2, 17]: -0.217 ± 0.25 | promoter activity interaction Z-score [2, 18]: -0.0806 ± 0.13 | promoter activity interaction Z-score [2, 19]: -0.169 ± 0.064 | promoter activity interaction Z-score [3, 4]: -0.194 ± 0.29 | promoter activity interaction Z-score [3, 5]: -0.0191 ± 0.39 | promoter activity interaction Z-score [3, 6]: -0.0299 ± 0.8 | promoter activity interaction Z-score [3, 7]: -0.292 ± 0.62 | promoter activity interaction Z-score [3, 8]: 0.0244 ± 0.6 | promoter activity interaction Z-score [3, 9]: 0.821 ± 0.86 | promoter activity interaction Z-score [3, 10]: -0.356 ± 0.33 | promoter activity interaction Z-score [3, 11]: 0.551 ± 0.73 | promoter activity interaction Z-score [3, 12]: -0.426 ± 0.95 | promoter activity interaction Z-score [3, 13]: -0.198 ± 0.95 | promoter activity interaction Z-score [3, 14]: -0.855 ± 0.25 | promoter activity interaction Z-score [3, 15]: -0.596 ± 0.53 | promoter activity interaction Z-score [3, 16]: 0.39 ± 0.18 | promoter activity interaction Z-score [3, 17]: 0.271 ± 1.2 | promoter activity interaction Z-score [3, 18]: 0.764 ± 1 | promoter activity interaction Z-score [3, 19]: 0.351 ± 0.69

— the supplement of paper PMC12282887
